Bioassay records from PubChem BioAssay.
Rows were chosen to be rich in hits. Some 5.6% of all compounds tested hit in one or more screens of this group.
VP16 counter = VP16 counterscreen qHTS for inhibitors of ROR gamma transcriptional activity; Drosophila S2 Gal4-VP16 UAS-luciferase, luminescence, 20 h; Potency, µM (series often up to 53.6 µM), hits mostly inhibitors; 310,000 compounds, 3.5% hits;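 note: Gal4-VP16 expression switched on by copper sulfate through the metallothionein promoter; nearly all actives have a fitted effect of over 50% in size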
PKM2 activator = qHTS Assay for Activators of Human Muscle isoform 2 Pyruvate Kinase; purified PKM2, Kinase-Glo ATP luminescence, activation; response scale: 0% is enzyme alone, no compound; Potency, µM (highest dose often 57.5 µM), usual class: activators; 260,000 compounds, 0.34% hits; note: nearly all actives have a fitted effect of over 55% in size
Target sequence (P14618 whole entry, looked up, canonical isoform): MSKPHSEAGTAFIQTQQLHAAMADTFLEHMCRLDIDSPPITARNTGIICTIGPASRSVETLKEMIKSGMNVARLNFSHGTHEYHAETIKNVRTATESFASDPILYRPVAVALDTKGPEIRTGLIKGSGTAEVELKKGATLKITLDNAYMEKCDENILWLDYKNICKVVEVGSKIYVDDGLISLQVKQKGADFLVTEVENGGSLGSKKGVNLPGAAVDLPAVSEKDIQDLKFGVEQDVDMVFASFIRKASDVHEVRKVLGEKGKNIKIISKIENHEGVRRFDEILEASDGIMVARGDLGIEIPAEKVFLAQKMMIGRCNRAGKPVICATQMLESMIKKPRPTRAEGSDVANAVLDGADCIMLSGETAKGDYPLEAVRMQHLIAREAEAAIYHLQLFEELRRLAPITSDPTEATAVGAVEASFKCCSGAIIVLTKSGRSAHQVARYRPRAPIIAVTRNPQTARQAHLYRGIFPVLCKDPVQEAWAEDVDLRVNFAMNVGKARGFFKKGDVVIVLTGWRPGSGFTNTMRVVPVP
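hPK-M2, >95% pure; 0.1 mM ADP / 0.5 mM PEP final; imidazole pH7.2 buffer w/ 7 mM MgCl2, 50 mM KCl; 1 h RT; Kinase-Glo lum. Intermediate enzyme activity for dual inhibitor/activator qHTS.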
RORgamma inh = qHTS for inhibitors of ROR gamma transcriptional activity | Nuclear receptor ROR-gamma (Mus musculus), P51450 | 310,000 compounds, 5.4% hits | AID 2551, 2010 | Potency, µM (series often up to 53.6 µM), most hits filed as inhibitors | Drosophila S2 Gal4-RORgamma UAS-luciferase reporter, 20 h; note: nearly all actives have a fitted effect of over 60% in size
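Read-out: Photinus luciferase luminescence; inhibitors lower reporter signal. Insect Schneider cells with Gal4-ROR gamma fusion under metallothionein promoter, UAS reporter; 700 uM final copper sulfate induction, 20 hr, ambient temperature.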
CtBP-E1A blk = qHTS Assay for Inhibitors of the CtBP/E1A Interaction; CtBP / adenovirus E1A interaction (AlphaScreen); AlphaScreen GST-E1A/His-CtBP binding, 1536-well; hits give low values; activity change, % (no concentration beside the values); 340,000 compounds, 0.49% hits; in the data active = activity change below about -65%; inconclusive = mostly about -30% to -63%
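Protein mix (5X: 125 nM each GST-E1A, His-CtBP) was incubated with pinned compound 2 h at 37 deg C in dark, in 50 mM Tris pH 8.0 buffer with 300 mM NaCl. Glutathione donor and nickel acceptor beads followed; AlphaScreen signal read after 1 h.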
Six1-Eya2 inh = qHTS Assay for Inhibitors of the Six1/Eya2 Interaction; AlphaScreen GST-Six1/His-Eya2 binding, biochemical; hits give low values; activity change, % (test concentration not listed); 360,000 compounds, 0.56% hits; AID 651725, 2012; in the data active = activity change below about -65%; inconclusive = mostly about -30% to -63%
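Homogeneous AlphaScreen proximity assay pairing GST-Six1 with His-tagged Eya2 (added as 5X mix: 250 nM and 500 nM) in 50 mM Tris pH 8.0, 300 mM NaCl, 1 mM TCEP. Glutathione donor and nickel acceptor beads; 1 h, 37 °C, dark.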
Hits are given with their value; - = inactive; ? = inconclusive; . = no result shown; [ ] = remark or other dose. Unless noted, calls come from the whole dose curve; as a rule, active = well fitted curve in the direction sought with a large enough effect; inconclusive = small, poorly fitted or top-dose-only effect, or another doubt; inactive = no such curve, though single readings can be large; an effect the other way counts as inactive or inconclusive.

SMILES	VP16 counter	PKM2 activator	RORgamma inh	CtBP-E1A blk	Six1-Eya2 inh
CCN(c1ccccc1)S(=O)(=O)c1ccc(C(=O)Nc2ncccc2C)cc1	.	.	.	-	-
Cc1cc(Br)ccc1OCC(=O)NNC(=O)c1cnccn1	?	-	8.91µM	.	-
Nc1nonc1-n1nnc(C(=O)N/N=C/c2cccs2)c1CSc1ccccc1	5µM	-	?	-	-
COc1ccc(C(=O)CCc2ccccc2)c(O)c1	.	.	.	-	-
O=C(O)Cc1cccc(=O)c(O)c1C(=O)O	.	.	.	?	-73
N#CCCn1cc(/C=N/NC(N)=S)c(-c2ccc(-c3ccccc3)cc2)n1	3.2µM	-	1.1µM	-	-
COC(=O)CC1C(=O)NCCN1C(=O)CSc1nc2ccccc2o1 (stereo unspecified)	-	-	-	-	-
COc1cc(CCNc2ccc3nnc(-c4ccccc4)n3n2)cc(OC)c1OC	-	-	-	-90	-80
Clc1nc(CN2CCCCC2)nc2sc3c(c12)CCC3	?	-	-	-	-
CC(C)CCC1=NN(C(=O)c2ccco2)C(O)(C(F)(F)F)C1 (stereo unspecified)	-	-	-	-	-
CCn1c(Sc2ccc([N+](=O)[O-])cn2)nnc1-c1ccco1	?	-	10µM	-	-
CCC(Oc1ccccc1C)C(=O)N1CCCN(C)CC1 (stereo unspecified)	.	-	.	-	-
CCC(CC)c1nnc(NC(=O)c2cccc(S(=O)(=O)N3CCc4ccccc43)c2)s1	?	-	15.8µM	-	-
N#C/C(=C(/O)c1ccc(Cl)c([N+](=O)[O-])c1)c1nc2ccccc2[nH]1	?	-	12.6µM	-	-
CCC1=NN2C(=N)/C(=C\c3cccn3-c3cccc(Cl)c3)C(=O)N=C2S1	-	-	11µM	-	-
CN(C)S(=O)(=O)c1cccc(-c2cn3cc(Cl)ccc3n2)c1	?	-	-	-	-
Oc1c(N=NC(=S)Nc2ccccc2F)c2ccccc2n1Cc1cccc(Cl)c1	3.55µM	-	?	?	?
Clc1ccccc1Cc1noc(CN2CCCCC2CCc2ccccn2)n1 (stereo unspecified)	-	-	-	-	-
Cc1nnc(SCC(=O)Nc2nccs2)n1C(C)C	-	-	-	-	-
O=C(O)c1cccc(-n2cccc2/C=C2/NC(=O)N(c3cccc(Cl)c3)C2=O)c1	-	-	-	-	-
CCOC(=O)c1sc(NNC(=O)c2ccc(F)cc2)nc1C	7.1µM	-	0.71µM	-	-
Cc1csc(NC(=O)C(NS(=O)(=O)c2ccc(Br)s2)c2ccccc2)n1 (stereo unspecified)	?	-	13µM	-	-
Cc1ccc(-c2csc(N3C(=N)SCC3=O)n2)cc1	-	-	-	-	-
Cn1c(/C(C#N)=C(\O)c2ccc([N+](=O)[O-])s2)nc2ccccc21	-	.	-	-	-
Cc1ccccc1NC(=O)c1nnn(-c2ccc3c(c2)OCCO3)c1N	?	.	0.631µM	-	-
SMILES	VP16 counter	PKM2 activator	RORgamma inh	CtBP-E1A blk	Six1-Eya2 inh
COc1ccc(/C=C/C(=O)NC(=S)Nc2ccccc2)cc1OC	?	.	10µM	-	-
Cc1cccc(C(=O)OCC(=O)c2csc(N3CCCCC3)n2)c1[N+](=O)[O-]	.	.	.	.	-
CCCCCc1ccc(OCCCC[n+]2ccc(C)cc2)c(CCCCC)c1	2.8µM	-	2µM	-	-
CCCCOc1ccc(/C=C/C2=CC(C)(C)NC(=S)N2)cc1OCC	1.8µM	-	0.79µM	-	-
CCOc1cc(C)c(C(C)C)cc1S(=O)(=O)NCc1ccccn1	-	-	10µM	-	-
O=C(Nc1ccc(OC(F)F)cc1)Nc1cccc(C(F)(F)F)c1	25µM	-	?	-	-
CCCC(=O)N1CCC1(C)C(=O)NS(=O)(=O)c1ccccc1Cl (stereo unspecified)	.	.	.	-	-
CCOc1ccc(NC(=O)CN2C(=O)NC3(CCCCCC3)C2=O)cc1	.	.	.	-	-
CCCCC(=O)NC(c1ccc(N(CC)CC)cc1)c1ccc2cccnc2c1O (stereo unspecified)	2.82µM	-[11.5 µM]	2.24µM	-78.1	?
Cc1sc2cc3c(c(C(=O)c4ccccc4)[n+]2c1C)-c1cccc2cccc-3c12	11µM	-	?	-	-
Cc1ccc(S(=O)(=O)C=CS(=O)(=O)c2ccc(C)cc2)cc1	.	.	.	-	-
O=C(O)C(c1ccccc1)C(O)c1ccc2c(c1)OCO2 (stereo unspecified)	.	.	.	-	-
CCCCCCCC/C=C\CCCCCCCCCCCC(=O)O	-	.	-	.	.
COc1ccc(/C=C\C(=O)NCC(=O)N/N=C/c2cccc(OC)c2O)cc1	7.9µM	.	1.6µM	-	-
CC(C)Nc1nc(NC(N)=S)nc(NC(C)C)n1	-	-	?	-	-
Cc1onc(-c2ccccc2Cl)c1C(=O)NNC(=O)c1cccc(F)c1	-	-	-	-	-
Cn1ccnc1SCC(=O)NC1CCCCC1	-	-	-	-	-
Cc1ccccc1NC(=O)c1nc(S(C)(=O)=O)ncc1Cl	3.2µM	-[11.5 µM]	6.3µM	.	-
CCN(CC)c1ccc(/C=N\N2CCN(Cc3ccc(C)cc3)CC2)cc1	-	-	-	?	-66
CCCNC(=O)Cn1c(=O)/c(=C/c2ccc(-c3ccc([N+](=O)[O-])cc3)o2)s/c1=C\C(=O)C(C)(C)C	.	.	.	-	-
COc1ccc(NC(=O)CN(c2ccc(C)cc2)S(=O)(=O)c2c(C)nn(C)c2C)cc1	-	.	-	-	-
Cc1ccc(N=Nc2ccc3ccccc3c2O)cc1	?	-	-[1.91 µM]	-	-88.2
O=[N+]([O-])c1cccc(N=Nc2ccc(O)cc2O)c1	.	.	.	-	-
CC(=O)Oc1cc2c(cc1Cl)C(c1cccs1)CC1(CC(C)(C)NC(=S)N1)O2 (stereo unspecified)	?	-	10µM	-	-
O=C(CSc1ncccc1C(=O)O)c1ccc2ccccc2c1	2.24µM	-	11.2µM	-	-
SMILES	VP16 counter	PKM2 activator	RORgamma inh	CtBP-E1A blk	Six1-Eya2 inh
C=CCc1cccc2cc(C(=O)Nc3ccc(CC(=O)O)cc3)c(=O)oc12	?	-	4µM	.	-
Cc1nn(CCC(=O)NNC(=S)Nc2cccc(Cl)c2)c(C)c1[N+](=O)[O-]	-	-	-	-	-
CN(C)c1nc(NCc2ccccc2)nc(N/N=C/c2ccccc2F)n1	6.3µM	-	2.8µM	.	.
O=C(Nc1ncc(Cc2ccc(Cl)cc2Cl)s1)c1ccc([N+](=O)[O-])cc1	3.55µM	-	2.24µM	-	-
O=C(CC12CC3CC(CC(C3)C1)C2)NC(=S)Nc1ccc(CN2CCOCC2)cc1	10µM	-	1.58µM	-	-
CCOC(=O)c1ccc(NC(=S)NCCc2ccc(F)cc2)cc1	?	-	10µM	-	-
CCOC(=O)C1(CCOC)CCN(C(=O)c2ccc(CSC)o2)CC1	-	-	?	-	-
CCN(CC)S(=O)(=O)c1cc(NC(=O)c2ccc(-n3cncn3)c([N+](=O)[O-])c2)ccc1C	-	-	-	-	-
